# Screens: PubChem BioAssay, National Center for Advancing Translational Sciences (NCATS)
# Compounds with a hit are over-represented: about 6.9% of the library has one in this group of screens.
# HP1b binding inh = inhibitors of HP1-beta chromodomain binding to methylated histone tails; P83916; AlphaScreen HP1-beta / biotin-H3K9me3 peptide binding; Potency, µM (series often up to 114 µM), inactives show top-dose activity change, negative = inhibition, usual class: inhibitors; 390,000 tested, 0.56% active; further: nearly all actives have a fitted effect of over 70% in size
#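 Compound inhibition of the preformed complex between 50 nM HP1-beta and 50 nM biotinylated H3K9me3 peptide was read by AlphaScreen. Buffer was PBS pH 7.4 with 0.01% Tween-20. Incubations ran 30 min at room temperature, with 10 ug/mL donor/acceptor beads.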
# PLK1 PBD inh = inhibitors of human PLK1 polo-box domain binding. P53350. Plk1 PBD binding of FITC phosphopeptide, fluorescence polarization. Potency, µM, without a hit: max response, negative = inhibition, usual class: inhibitors. 360,000 tested, 2.8% active. AID 720504; further: series mostly up to about 57 µM; on the % scale 0 is the no-effect control and ±100 the full control effect; nearly all actives have a fitted effect of over 65% in size
# VDR inhibitor = blocks the human vitamin D receptor; P11473; VDR-SRC2-3 peptide fluorescence polarization, 2 h; Potency, µM, without a hit: max response, negative = inhibition, usual class: inhibitors; 400,000 tested, 0.93% active; AID 504847; further: on the % scale 0 is the no-effect control and ±100 the full control effect
#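 FP read-out; VDR + SRC2-3 coactivator peptide; 23 nl compound by pintool; 2 h RT incubation; reagents held at 4 deg C, protected from light.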
# BAZ2B block = inhibitors of human BAZ2B bromodomain | AlphaScreen BAZ2B-H3K14Ac peptide displacement | Potency, µM (doses to about 114 µM), for the others: top-dose activity change, negative = inhibition, usual class: inhibitors | 360,000 tested, 4.4% active | AID 504333; further: on the % scale 0 is the no-effect control and ±100 the full control effect; nearly all actives have a fitted effect of over 60% in size
# Target sequence (Q9UIF8 whole entry, looked up): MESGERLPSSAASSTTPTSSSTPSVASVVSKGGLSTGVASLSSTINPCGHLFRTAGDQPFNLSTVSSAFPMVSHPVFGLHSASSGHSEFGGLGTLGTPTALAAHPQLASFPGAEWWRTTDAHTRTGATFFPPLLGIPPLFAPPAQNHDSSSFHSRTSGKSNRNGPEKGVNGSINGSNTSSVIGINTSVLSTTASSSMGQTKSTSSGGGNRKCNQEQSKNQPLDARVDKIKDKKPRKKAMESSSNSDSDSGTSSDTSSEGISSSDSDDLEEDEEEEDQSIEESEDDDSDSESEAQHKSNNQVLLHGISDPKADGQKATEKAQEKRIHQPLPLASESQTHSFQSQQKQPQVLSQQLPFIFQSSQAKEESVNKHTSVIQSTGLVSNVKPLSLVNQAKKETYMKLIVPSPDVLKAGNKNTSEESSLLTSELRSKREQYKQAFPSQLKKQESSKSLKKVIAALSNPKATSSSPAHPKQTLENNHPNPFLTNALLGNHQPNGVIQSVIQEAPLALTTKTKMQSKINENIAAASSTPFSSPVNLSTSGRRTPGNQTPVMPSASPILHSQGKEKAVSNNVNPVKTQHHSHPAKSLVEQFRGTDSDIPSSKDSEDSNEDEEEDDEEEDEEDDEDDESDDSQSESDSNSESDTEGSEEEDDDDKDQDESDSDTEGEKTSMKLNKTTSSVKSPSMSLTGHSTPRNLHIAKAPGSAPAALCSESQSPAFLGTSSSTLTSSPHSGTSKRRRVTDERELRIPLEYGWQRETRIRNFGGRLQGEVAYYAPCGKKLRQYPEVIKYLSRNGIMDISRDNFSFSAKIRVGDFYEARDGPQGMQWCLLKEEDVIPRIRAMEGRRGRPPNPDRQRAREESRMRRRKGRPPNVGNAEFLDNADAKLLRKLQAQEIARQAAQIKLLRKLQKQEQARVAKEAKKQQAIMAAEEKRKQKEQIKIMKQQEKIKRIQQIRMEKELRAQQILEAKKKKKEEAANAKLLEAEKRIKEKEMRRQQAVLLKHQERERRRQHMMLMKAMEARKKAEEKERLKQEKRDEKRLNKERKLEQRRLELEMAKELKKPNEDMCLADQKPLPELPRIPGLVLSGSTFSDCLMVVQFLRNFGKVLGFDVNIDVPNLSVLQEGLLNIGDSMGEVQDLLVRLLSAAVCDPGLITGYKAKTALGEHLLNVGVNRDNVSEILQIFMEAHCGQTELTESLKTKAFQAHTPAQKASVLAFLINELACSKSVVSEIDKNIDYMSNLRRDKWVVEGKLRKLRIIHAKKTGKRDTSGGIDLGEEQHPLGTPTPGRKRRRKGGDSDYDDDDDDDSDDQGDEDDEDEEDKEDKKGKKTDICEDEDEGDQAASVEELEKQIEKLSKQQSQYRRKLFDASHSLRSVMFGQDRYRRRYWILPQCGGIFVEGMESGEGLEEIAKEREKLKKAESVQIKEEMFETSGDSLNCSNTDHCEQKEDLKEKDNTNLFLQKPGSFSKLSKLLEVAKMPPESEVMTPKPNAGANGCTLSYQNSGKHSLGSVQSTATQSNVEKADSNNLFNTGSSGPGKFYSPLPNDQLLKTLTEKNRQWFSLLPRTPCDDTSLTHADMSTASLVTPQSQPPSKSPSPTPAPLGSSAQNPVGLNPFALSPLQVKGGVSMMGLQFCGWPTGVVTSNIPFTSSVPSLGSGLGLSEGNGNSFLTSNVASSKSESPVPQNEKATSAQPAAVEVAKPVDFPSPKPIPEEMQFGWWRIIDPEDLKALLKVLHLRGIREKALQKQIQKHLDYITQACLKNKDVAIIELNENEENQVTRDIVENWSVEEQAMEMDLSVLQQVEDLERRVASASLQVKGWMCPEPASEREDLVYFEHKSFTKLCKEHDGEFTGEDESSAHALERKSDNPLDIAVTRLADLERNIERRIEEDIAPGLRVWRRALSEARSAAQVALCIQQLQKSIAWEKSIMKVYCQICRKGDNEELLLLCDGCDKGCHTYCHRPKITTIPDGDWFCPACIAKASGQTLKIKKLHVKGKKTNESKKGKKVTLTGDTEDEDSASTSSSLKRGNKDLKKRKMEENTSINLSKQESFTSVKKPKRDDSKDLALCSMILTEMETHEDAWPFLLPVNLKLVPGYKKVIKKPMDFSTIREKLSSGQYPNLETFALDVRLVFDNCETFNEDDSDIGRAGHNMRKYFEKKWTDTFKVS
#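 Protein-peptide AlphaScreen: BAZ2B 50 nM, b-H3K14Ac 50 nM, 1x PBS pH 7.4 + 0.01% Tween-20. Preincubation 30 min RT; cpd 30 min RT (top 110 uM); beads 20 min RT, light-protected.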
# L3MBTL1 block = L3MBTL1 (human) inhibition; AID 485360; 230,000 tested, 0.66% active; Potency, µM (highest dose often 57.1 µM), without a hit: top-dose activity, negative = inhibition, hits mostly inhibitors; AlphaScreen L3MBTL1–H3K9me1 peptide binding; Q9Y468; further: on the % scale 0 is the no-effect control and ±100 the full control effect; nearly all actives have a fitted effect of over 60% in size
#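 Displacement of a biotinylated histone H3(1-15) peptide monomethylated at Lys9 (75 nM) from L3MBTL1 (50 nM) was measured by AlphaScreen after a 30 min room-temperature compound incubation; cefsulodin titration served as intraplate control.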
# JMJD2A Tudor = JMJD2A Tudor domain (human) inhibition; O75164; AlphaScreen JMJD2A-Tudor / H3K4me3 peptide binding; Potency, µM (doses to about 114 µM), for the others: top-dose activity change, negative = inhibition, hits mostly inhibitors; 390,000 tested, 4.4% active; AID 504339; further: on the % scale 0 is the no-effect control and ±100 the full control effect; nearly all actives have a fitted effect of over 50% in size
# VDR inh confirm = inhibits human vitamin D receptor, primary hit validation | shares compounds with VDR inhibitor | VDR-coactivator inhibition assay, qHTS confirmation | Potency, µM, actives largely listed as inhibitors | 840 tested, 89% active | AID 602199
# VDR FP = blocks human VDR-coactivator binding in fluorescein assay; shares compounds with VDR inhibitor; VDR-coactivator binding, fluorescein fluorescence polarization; Potency, µM (titrated, usually from 57.1 µM), inactives show top-dose activity change, negative = inhibition, actives largely listed as inhibitors; 840 tested, 48% active
# VDR bla reporter = VDR (human) inhibition, cell-based beta-lactamase validation | 840 tested, 23% active | VDR beta-lactamase reporter cells, FRET ratio; cells co-treated with VDR agonist LG190178 | shares compounds with VDR inhibitor | AID 602202 | Potency, µM (doses to about 46.1 µM), for inactives: at the top dose activity change, negative = inhibition, hits mostly inhibitors; further: on the % scale 0 is the no-effect control and ±100 the full control effect
# VDR viability = counter-screen for vitamin D receptor inhibitors: cytotoxicity. shares compounds with VDR inhibitor. cytotoxicity counter-screen, cell viability, qHTS. Potency, µM (titrated, usually from 48.3 µM), for inactives: top-dose activity change, negative = cytotoxicity, hits mostly cytotoxic. 840 tested, 18% active;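 further: plate controls were DMSO for no effect and high-concentration cycloheximide for full effect; nearly all actives have a fitted effect of over 75% in size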
# An asterisk follows results filed as active; ? = inconclusive; . = not tested or not shown. The call rests on the fitted dose curve; in most records, active means well fitted curve in the direction sought with a large enough effect; inconclusive means small, poorly fitted or top-dose-only effect, or another doubt; inactive means no such curve, though single readings can be large; an effect the other way counts as inactive or inconclusive. Potency means the concentration at half of the fitted maximal effect.
SMILES,HP1b binding inh,PLK1 PBD inh,VDR inhibitor,BAZ2B block,L3MBTL1 block,JMJD2A Tudor,VDR inh confirm,VDR FP,VDR bla reporter,VDR viability
CCOc1cc(C(Nc2cc(C)ccn2)c2ccc3cccnc3c2O)ccc1OC (stereo not drawn),14µM*,.,22µM*,10µM*,.,18µM*,7.1*,3.5µM*,-5%,?
CC1C/C(=C/c2ccncc2)C(=O)/C(=C/c2ccncc2)C1 (stereo not drawn),34%,-27%,22µM*,?,.,-13%,6.7*,3.5µM*,5.2µM*,21µM*
COC(=O)c1ccc([C@H]2C=C(C(=O)O)O[C@@H](OCc3ccc(CO)cc3)C2)cc1,25%,-17%,-8%,-7%,.,-15%,.,.,.,.
Cc1ccc(C2=NOC(=O)/C2=C\c2ccccc2)cc1,40%,3.4µM*,32µM*,.,.,-12%,7.5*,?,0%,30%
CCOC(=O)CCN(c1ccccc1)S(=O)(=O)c1cc(-c2cc(C)no2)ccc1C,36%,.,7%,11%,.,6%,.,.,.,.
O=[N+]([O-])c1cccc(C=Nc2cccc3ccccc23)c1O,3%,-9%,-4%,?,9%,?,.,.,.,.
Cc1ccc(NN2C(=O)C=C(c3ccc(Cl)cc3)C2=O)cc1,17%,4.7µM*,50µM*,2%,.,-12%,?,?,?,?
CCNC(=O)CC1C(=O)N(c2ccc(C)cc2)C(=O)N1Cc1ccc(C)cc1 (stereo not drawn),6%,.,-7%,-4%,.,-7%,.,.,.,.
Cc1cccc(C)c1NC(=O)c1nc(S(=O)(=O)Cc2ccccc2F)ncc1Cl,.,.,.,.,.,.,?,4µM*,6.5µM*,?
COc1ccccc1/C=C1\CCCC2=C1Nc1nnnn1C2c1ccccc1OC (stereo not drawn),7%,?,?,?,-4%,?,?,?,?,-4%
C=CS(=O)(=O)c1c2cc(OC)ccc2nc2ccc(OC)cc12,60%,2.7µM*,50µM*,.,.,26%,24*,14µM*,?,?
CCc1ccccc1-n1c2c(cc(-c3nc(-c4ccc(Cl)cc4)cs3)c1=O)C(=O)CC(C)(C)C2,37%,.,-5%,10%,.,11%,.,.,.,.
O=C(Nc1ccc2ccccc2c1)c1nc(S(=O)(=O)Cc2ccccc2F)ncc1Cl,.,.,.,.,.,.,3.5*,3.5µM*,18µM*,19µM*
O=C(NCCO)C(=O)NCC1OCCCN1S(=O)(=O)c1cc(F)ccc1F (stereo not drawn),8%,-1%,2%,1%,.,-9%,.,.,.,.
Cn1cc(P(=O)(c2ccccc2)c2ccccc2)c2ccccc21,.,.,.,.,.,-15%,.,.,.,.
COc1ccc(-c2noc(CCCC(=O)NCC3CCCO3)n2)cc1 (stereo not drawn),18%,2%,10%,-1%,.,-3%,.,.,.,.
